Measured values taken from PubChem BioAssay (EPA / NIEHS).
Activity calls are given as the source filed them. The calls were made as follows: active = hit-call score of the fitted dose curve at least 0.9, where 1 is the maximum; inactive = score below 0.9.

Experiments:
[1] = target: Transcription factor E2F1 (Homo sapiens) (UniProt Q01094); assay: ATG_E2F_CIS: Attagene CIS-FACTORIAL HepG2 Assay for human E2F Transcription Factor 1 (AID 2282935); details: HepG2 Attagene cis-reporter, E2F reporter RNA transcripts; actives raise or lower the signal
Transcription factor E2F1 (Homo sapiens), sequence (Q01094 whole entry, looked up): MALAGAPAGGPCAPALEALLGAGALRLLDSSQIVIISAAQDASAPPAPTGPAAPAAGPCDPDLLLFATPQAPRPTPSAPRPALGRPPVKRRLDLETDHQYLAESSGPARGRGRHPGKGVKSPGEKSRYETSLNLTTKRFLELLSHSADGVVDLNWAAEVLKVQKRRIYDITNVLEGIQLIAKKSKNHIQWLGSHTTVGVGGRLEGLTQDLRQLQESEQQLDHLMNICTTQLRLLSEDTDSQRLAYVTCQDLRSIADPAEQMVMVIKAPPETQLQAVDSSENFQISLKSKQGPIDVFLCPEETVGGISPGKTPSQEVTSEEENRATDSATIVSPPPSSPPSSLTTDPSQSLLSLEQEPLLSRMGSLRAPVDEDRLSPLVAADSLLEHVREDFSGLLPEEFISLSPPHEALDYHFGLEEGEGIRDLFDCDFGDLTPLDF
Outline: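 Gain or loss of reporter transcript, fitted against DMSO, reflects E2F1-driven transcription. Transiently transfected HepG2 dosed 24 h before RNA isolation. Quantified by fluorescent RT-PCR products separated by capillary electrophoresis.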

[2] = ATG_E_Box_CIS: Attagene CIS-FACTORIAL HepG2 Assay for human Enhancer Box (E-box) (AID 2282936); details: HepG2 E-box cis-reporter transcription, actives raise or lower the signal
Outline: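 E-box-driven reporter transcripts measured in transiently transfected HepG2 after 24 h exposure: RNA reverse-transcribed, PCR-amplified, fluorescently labelled, digested and resolved by capillary electrophoresis. Gain or loss relative to DMSO.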

[3] = ATG_M_61_CIS: Attagene CIS-FACTORIAL HepG2 Assay for M61 Transcription Factor (Internal Marker) (AID 2282937); details: HepG2 Attagene CIS-FACTORIAL M61 internal marker reporter; actives raise or lower the signal
Outline: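 HepG2 cells transiently transfected with cis-element-driven multiple reporter transcription units, dosed for 24 h. Reporter mRNA measured by RT-PCR, 6-FAM primer-extension labelling, HpaI digestion and capillary electrophoresis; bidirectional fit versus DMSO baseline.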

[4] = ATG_EGR_CIS: Attagene CIS-FACTORIAL HepG2 Assay for human Early Growth Response 1 (EGR1) (AID 2282938); details: HepG2 Attagene CIS-FACTORIAL EGR reporter mRNA; actives raise or lower the signal
Outline: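 HepG2 cells transiently transfected with cis-promoter-driven multiplexed reporter transcription units; reporter mRNA measured 24 h after compound dosing by RT-PCR, 6-FAM primer extension, HpaI digestion and capillary electrophoresis. Bidirectional fit versus DMSO baseline.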

[5] = ATG_M_19_CIS: Attagene CIS-FACTORIAL HepG2 Assay for M19 Transcription Factor (Internal Marker) (AID 2282939); details: HepG2 Attagene CIS-FACTORIAL M19 internal marker reporter; actives raise or lower the signal
Outline: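 Internal marker readout, fitted in both directions against DMSO, from HepG2 cells carrying transfected cis-element reporter constructs; RT-PCR and capillary electrophoresis of reporter mRNA after 24 h exposure.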

[6] = ATG_ERE_CIS: Attagene CIS-FACTORIAL HepG2 Assay for Estrogen Response Element (ERE) (AID 2282940); details: HepG2 ERE cis-reporter, Attagene RNA transcript; actives raise or lower the signal
Outline: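 After 24 h compound treatment, RNA from transfected HepG2 cells was reverse-transcribed, reporter cDNA PCR-amplified, FAM-labelled, HpaI-cut and resolved by capillary electrophoresis. ERE-driven cis reporter transcripts reflect endogenous factors; gain or loss scored against DMSO.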

[7] = ATG_Ets_CIS: Attagene CIS-FACTORIAL HepG2 Assay for human Erythroblast Transformation Specific (ETS) (AID 2282941); details: HepG2 ETS cis-reporter transcription, actives raise or lower the signal
Outline: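 Cis-regulated reporter mRNA induction in HepG2 (transient transfection), 24 h exposure, RT-PCR plus capillary electrophoresis detection; DMSO serves as negative control and baseline.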

[8] = target: Hepatocyte nuclear factor 3-beta (Homo sapiens) (UniProt Q9Y261); assay: ATG_FoxA2_CIS: Attagene CIS-FACTORIAL HepG2 Assay for human Forkhead box A2 (FOXA2) (AID 2282942); details: HepG2 cis-reporter transcription factor activity, 24 h; actives raise or lower the signal
Hepatocyte nuclear factor 3-beta (Homo sapiens), sequence (Q9Y261 whole entry, looked up): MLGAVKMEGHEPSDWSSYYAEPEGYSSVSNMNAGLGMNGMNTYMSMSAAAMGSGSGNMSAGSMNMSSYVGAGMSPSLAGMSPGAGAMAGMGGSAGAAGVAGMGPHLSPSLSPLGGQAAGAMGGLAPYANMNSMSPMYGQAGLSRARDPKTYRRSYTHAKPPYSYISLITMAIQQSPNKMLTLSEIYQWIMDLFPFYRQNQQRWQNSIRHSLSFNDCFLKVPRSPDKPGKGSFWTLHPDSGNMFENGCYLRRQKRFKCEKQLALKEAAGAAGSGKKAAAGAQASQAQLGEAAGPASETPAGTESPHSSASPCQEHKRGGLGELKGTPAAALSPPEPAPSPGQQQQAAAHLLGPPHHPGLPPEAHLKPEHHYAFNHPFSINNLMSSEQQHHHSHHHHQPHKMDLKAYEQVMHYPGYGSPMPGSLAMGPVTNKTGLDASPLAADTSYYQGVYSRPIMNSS
Outline: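 HepG2 cells transiently transfected with multiple cis-regulated reporter transcription units, dosed for 24 h. Reporter mRNA measured by RT-PCR, 6-FAM labelling, HpaI digestion and capillary electrophoresis; bidirectional fitting against DMSO baseline.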

[9] = ATG_FoxO_CIS: Attagene CIS-FACTORIAL HepG2 Assay for human Forkhead box O (FoxO) (AID 2282943); details: HepG2 Attagene cis-reporter, FoxO element, mRNA; actives raise or lower the signal
Outline: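 HepG2, transient MRTU transfection (cis element, endogenous TFs). Dose 24 h. TriZol RNA → oligo(dT) RT → PCR → 6-FAM primer extension → HpaI cut → CE. Gain/loss vs DMSO.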

[10] = ATG_GATA_CIS: Attagene CIS-FACTORIAL HepG2 Assay for human GATA Binding Protein (AID 2282944); details: HepG2 GATA cis-element reporter, Attagene multiplex mRNA; actives raise or lower the signal
Outline: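 Reporter transcripts from a GATA cis-regulated unit, among multiplexed reporters in transfected HepG2 cells, were measured by RT-PCR with capillary electrophoresis after 24 h dosing. Induction or loss scored relative to DMSO.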

[11] = ATG_GLI_CIS: Attagene CIS-FACTORIAL HepG2 Assay for human Zinc Finger Protein GLI1 (AID 2282945); details: HepG2, Attagene cis-factorial reporter mRNA, GLI element; actives raise or lower the signal
Outline: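 Bidirectional curve fits relative to DMSO, using reporter mRNA levels from RT-PCR plus capillary electrophoresis. Cells were HepG2 transiently carrying cis-regulated reporter constructs, harvested 24 h after dosing.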

[12] = ATG_GRE_CIS: Attagene CIS-FACTORIAL HepG2 Assay for human Glucocorticoid Response Elements (GRE) (AID 2282947); details: HepG2 GRE cis-reporter, Attagene multiplex mRNA; actives raise or lower the signal
Outline: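 Reporter transcripts read by RT-PCR with capillary electrophoresis fluorescence after a 24 h chemical exposure of HepG2 cells transiently transfected with multiple cis-element reporter units. Gain or loss fitted against DMSO.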

[13] = ATG_ISRE_CIS: Attagene CIS-FACTORIAL HepG2 Assay for human Interferon Regulatory Factor 1 (IRF1) binding to an Interferon-Stimulated Response Element (ISRE) (AID 2282948); details: HepG2 ISRE cis-reporter (Attagene), mRNA transcription readout; actives raise or lower the signal
Outline: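 Multiplexed mRNA reporter readout in human liver HepG2 cells: cis-element-driven reporters transfected, compound added for 24 h, transcripts amplified, fluorescently labelled and sized by capillary electrophoresis; curve fitting bidirectional against DMSO.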

[14] = ATG_M_32_CIS: Attagene CIS-FACTORIAL HepG2 Assay for M32 Transcription Factor (Internal Marker) (AID 2282949); details: HepG2 Attagene cis-factorial M32 reporter, mRNA; actives raise or lower the signal;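 also: background control marker of the multiplexed CIS panel rather than a real target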
Outline: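 HepG2 transfectants (cis-regulated reporter transcription units) dosed 24 h. Reporter mRNA by RT-PCR plus CE, analysed as gain or loss relative to DMSO.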

[15] = ATG_M_06_CIS: Attagene CIS-FACTORIAL HepG2 Assay for M06 Transcription Factor (Internal Marker) (AID 2282950); details: HepG2 Attagene CIS-FACTORIAL M06 internal marker reporter; actives raise or lower the signal
Outline: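 Serves as a background control readout. Transfected HepG2 exposed to compounds for 24 h, then reporter transcripts quantified by fluorescent RT-PCR and capillary electrophoresis. Both directions fitted against DMSO baseline.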

[16] = target: Hypoxia-inducible factor 1-alpha (Homo sapiens) (UniProt Q16665); assay: ATG_HIF1a_CIS: Attagene CIS-FACTORIAL HepG2 Assay for human Hypoxia Inducible Factor 1 (HIF1A) (AID 2282951); details: HepG2 Attagene cis-factorial HIF1a reporter transcription; actives raise or lower the signal
Hypoxia-inducible factor 1-alpha (Homo sapiens), sequence (Q16665 whole entry, looked up): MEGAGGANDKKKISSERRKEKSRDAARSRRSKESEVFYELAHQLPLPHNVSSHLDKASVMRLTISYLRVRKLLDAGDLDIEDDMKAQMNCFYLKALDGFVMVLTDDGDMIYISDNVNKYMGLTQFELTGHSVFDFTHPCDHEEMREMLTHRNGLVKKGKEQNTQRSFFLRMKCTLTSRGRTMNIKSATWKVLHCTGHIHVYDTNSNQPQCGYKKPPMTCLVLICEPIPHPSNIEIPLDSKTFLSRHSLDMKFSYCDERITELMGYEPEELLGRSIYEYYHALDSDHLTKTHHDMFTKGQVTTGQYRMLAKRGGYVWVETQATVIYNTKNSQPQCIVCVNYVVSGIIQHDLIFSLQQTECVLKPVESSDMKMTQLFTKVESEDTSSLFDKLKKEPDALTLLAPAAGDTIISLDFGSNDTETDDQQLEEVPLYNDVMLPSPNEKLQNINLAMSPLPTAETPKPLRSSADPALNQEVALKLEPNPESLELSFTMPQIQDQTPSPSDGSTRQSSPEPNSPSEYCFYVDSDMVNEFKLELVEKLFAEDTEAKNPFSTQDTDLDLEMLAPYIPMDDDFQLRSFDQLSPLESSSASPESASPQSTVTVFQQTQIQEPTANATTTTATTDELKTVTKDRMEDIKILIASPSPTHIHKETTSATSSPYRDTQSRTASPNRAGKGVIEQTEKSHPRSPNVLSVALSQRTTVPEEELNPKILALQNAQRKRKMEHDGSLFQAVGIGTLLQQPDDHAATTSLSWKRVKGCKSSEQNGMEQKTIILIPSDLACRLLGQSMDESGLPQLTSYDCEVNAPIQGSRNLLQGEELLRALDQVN
Outline: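 HepG2 cells transiently transfected with multiplexed cis-promoter reporter units; reporter mRNA read 24 h after dosing by RT-PCR, 6-FAM primer-extension labelling, HpaI digestion and capillary electrophoresis. Bidirectional fit versus DMSO baseline.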

[17] = target: Hepatocyte nuclear factor 6 (Homo sapiens) (UniProt Q9UBC0); assay: ATG_HNF6_CIS: Attagene CIS-FACTORIAL HepG2 Assay for human Hepatocyte Nuclear Factor 6 (HNF6) (AID 2282952); details: HepG2 Attagene cis-factorial HNF6 reporter transcription; actives raise or lower the signal
Hepatocyte nuclear factor 6 (Homo sapiens), sequence (Q9UBC0 whole entry, looked up, the tested form may be a part): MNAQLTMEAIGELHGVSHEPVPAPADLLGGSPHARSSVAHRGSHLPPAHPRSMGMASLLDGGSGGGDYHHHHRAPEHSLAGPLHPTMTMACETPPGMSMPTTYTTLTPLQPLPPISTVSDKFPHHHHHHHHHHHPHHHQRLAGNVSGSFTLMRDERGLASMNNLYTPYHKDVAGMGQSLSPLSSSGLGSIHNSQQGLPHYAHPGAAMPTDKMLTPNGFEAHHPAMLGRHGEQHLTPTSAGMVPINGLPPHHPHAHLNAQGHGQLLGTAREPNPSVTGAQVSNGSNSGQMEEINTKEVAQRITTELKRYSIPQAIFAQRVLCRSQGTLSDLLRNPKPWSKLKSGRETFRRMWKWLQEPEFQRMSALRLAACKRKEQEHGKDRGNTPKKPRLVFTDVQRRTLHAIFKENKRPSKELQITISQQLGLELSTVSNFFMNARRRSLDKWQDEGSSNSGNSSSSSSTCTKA
Outline: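 First, HepG2 cells were transfected with the multiplexed cis reporter library and dosed with chemical for 24 h. Next, RNA was reverse-transcribed, PCR-amplified and fluorescently labelled. Finally, HpaI-digested fragments were read by capillary electrophoresis.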

[18] = target: Heat shock factor protein 1 (Homo sapiens) (UniProt Q00613); assay: ATG_HSE_CIS: Attagene CIS-FACTORIAL HepG2 Assay for human Heat Shock Transcription Factor 1 (HSE) (AID 2282953); details: HepG2 HSE cis-reporter, Attagene RNA transcription; actives raise or lower the signal
Heat shock factor protein 1 (Homo sapiens), sequence (Q00613 whole entry, looked up): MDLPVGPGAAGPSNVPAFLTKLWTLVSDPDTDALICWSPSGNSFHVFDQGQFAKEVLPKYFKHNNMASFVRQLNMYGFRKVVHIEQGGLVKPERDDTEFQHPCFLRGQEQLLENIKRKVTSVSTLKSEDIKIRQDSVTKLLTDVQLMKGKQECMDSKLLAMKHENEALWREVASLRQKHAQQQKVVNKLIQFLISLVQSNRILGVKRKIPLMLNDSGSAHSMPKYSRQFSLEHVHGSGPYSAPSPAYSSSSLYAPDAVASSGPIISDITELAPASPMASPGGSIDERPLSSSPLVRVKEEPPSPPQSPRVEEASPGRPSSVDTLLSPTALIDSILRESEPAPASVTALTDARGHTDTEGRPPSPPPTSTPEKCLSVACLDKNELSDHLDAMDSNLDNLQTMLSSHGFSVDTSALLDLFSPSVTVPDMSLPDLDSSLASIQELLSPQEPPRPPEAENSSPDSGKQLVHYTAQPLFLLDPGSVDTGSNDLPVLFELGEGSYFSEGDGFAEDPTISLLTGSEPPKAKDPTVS
Outline: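 Endogenous transcription factor activity in transiently transfected HepG2, read as reporter mRNA by RT-PCR with fluorescent capillary electrophoresis after 24 h. Gain or loss of signal fitted versus DMSO baseline.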

[19] = ATG_MRE_CIS: Attagene CIS-FACTORIAL HepG2 Assay for human Metal Responsive Element (MRE) (AID 2282954); details: HepG2 MRE cis-reporter transcription, Attagene multiplex; actives raise or lower the signal
Outline: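 Endogenous MRE-dependent transcription read as reporter mRNA in transiently transfected human HepG2 cells at 24 h. RNA reverse-transcribed, PCR-amplified, labelled and resolved by capillary electrophoresis; gain or loss relative to DMSO.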

[20] = target: Bile acid receptor (Homo sapiens) (UniProt Q96RI1); assay: ATG_IR1_CIS: Attagene CIS-FACTORIAL HepG2 Assay for human Nuclear Receptor Subfamily 1 Group H Member 4 (NR1H4), IR1 submotif (AID 2282946); details: IR1 reporter transcription, actives raise or lower the signal
Bile acid receptor (Homo sapiens), sequence (Q96RI1 whole entry, looked up): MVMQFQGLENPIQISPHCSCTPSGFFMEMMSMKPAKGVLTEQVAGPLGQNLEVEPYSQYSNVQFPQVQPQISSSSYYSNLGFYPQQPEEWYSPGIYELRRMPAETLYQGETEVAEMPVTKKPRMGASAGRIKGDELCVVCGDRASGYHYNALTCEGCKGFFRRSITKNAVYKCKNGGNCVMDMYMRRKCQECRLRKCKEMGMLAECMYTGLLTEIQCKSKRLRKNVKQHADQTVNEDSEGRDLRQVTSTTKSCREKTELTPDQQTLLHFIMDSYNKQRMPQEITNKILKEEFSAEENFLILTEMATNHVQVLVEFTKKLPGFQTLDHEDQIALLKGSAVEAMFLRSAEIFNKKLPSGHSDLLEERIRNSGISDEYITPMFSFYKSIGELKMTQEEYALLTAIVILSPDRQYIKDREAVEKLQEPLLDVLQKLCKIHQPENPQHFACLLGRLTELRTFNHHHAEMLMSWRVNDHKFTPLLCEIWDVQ
Outline: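 HepG2 cells transiently transfected with multiplexed cis-element reporter units read endogenous transcription factor activity. After 24 h compound exposure, reporter mRNA was quantified by RT-PCR, fluorescent labelling, HpaI digestion and capillary electrophoresis; bidirectional fitting versus DMSO baseline.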

Measured: AC50

CSC(=O)c1c(C(F)F)nc(C(F)(F)F)c(C(=O)SC)c1CC(C)C
active: [6] 3.83 µM
not listed: [20]
inactive: all other assays above

O=C(Nc1ccccc1-c1ccc(Cl)cc1)c1cccnc1Cl
not listed: [10] | [20]
inactive: all other assays above

Nc1cnn(-c2ccccc2)c(=O)c1Cl
not listed: [3] | [20]
inactive: all other assays above

COCC(C)N(C(=O)CCl)c1c(C)csc1C (stereo not given)
not listed: [10]
inactive: all other assays above

N#CN=C1SCCN1Cc1ccc(Cl)nc1
not listed: [20]
inactive: all other assays above

CC1(C)C(C(=O)OC(C#N)c2cccc(Oc3ccccc3)c2)C1(C)C (stereo not given)
active: [19] 10.8 µM
not listed: [5] | [12]
inactive: all other assays above

CS(=O)(=O)c1ccc(C(=O)C2C(=O)CCCC2=O)c([N+](=O)[O-])c1
not listed: [5]
inactive: all other assays above
